An excerpt weighted towards active compounds, which were near 1.5% of everything screened.
TPT1 inh: C. albicans TPT1 enzyme inhibition; recombinant caTPT1, FP RNA substrate dephosphorylation; inhibition, % at 5 µM; 300,000 tested, 0.81% active;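 active = inhibition above the mean of all tested compounds plus 3 SD, set per screening campaign, cut at about 24% in these data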;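 also: plate controls were DMSO alone for no effect and ferristatin control at 100 nM for full effect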
CRFR2-BP ag: agonists of human CRF-binding protein/CRF-R2 receptor complex. 350,000 tested, 0.46% active. HEK293 CRF-R2/CRF-BP, calcium dye fluorescence (FLIPR); percent of saturating CRF peptide response. activation, % at 13.2 µM. AID 588473;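 active = activation of at least 50%, plus an integration ratio under a set limit after plate pattern correction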;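 also: plate controls were neutral control wells without compound for no effect and CRF at EC100 for full effect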
IDE cell inh: inhibitors of human insulin-degrading enzyme in cells. AID 434962. P14735. HEK cells, FAbetaB cleavage, fluorescence polarization. inhibition, % at 5.59 µM. 320,000 tested, 0.41% active;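 active = percent inhibition above the average of all tested compounds plus 3 SD, set per screening campaign, cut at about 16% in these data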;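 also: IDE supplied by intact live HEK cells; FP after avidin binding of uncleaved biotin substrate so inhibition keeps polarization high; 0% = DMSO wells and 100% = 60 µM reference IDE inhibitor Ii1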
Target sequence (P14735 whole entry, looked up): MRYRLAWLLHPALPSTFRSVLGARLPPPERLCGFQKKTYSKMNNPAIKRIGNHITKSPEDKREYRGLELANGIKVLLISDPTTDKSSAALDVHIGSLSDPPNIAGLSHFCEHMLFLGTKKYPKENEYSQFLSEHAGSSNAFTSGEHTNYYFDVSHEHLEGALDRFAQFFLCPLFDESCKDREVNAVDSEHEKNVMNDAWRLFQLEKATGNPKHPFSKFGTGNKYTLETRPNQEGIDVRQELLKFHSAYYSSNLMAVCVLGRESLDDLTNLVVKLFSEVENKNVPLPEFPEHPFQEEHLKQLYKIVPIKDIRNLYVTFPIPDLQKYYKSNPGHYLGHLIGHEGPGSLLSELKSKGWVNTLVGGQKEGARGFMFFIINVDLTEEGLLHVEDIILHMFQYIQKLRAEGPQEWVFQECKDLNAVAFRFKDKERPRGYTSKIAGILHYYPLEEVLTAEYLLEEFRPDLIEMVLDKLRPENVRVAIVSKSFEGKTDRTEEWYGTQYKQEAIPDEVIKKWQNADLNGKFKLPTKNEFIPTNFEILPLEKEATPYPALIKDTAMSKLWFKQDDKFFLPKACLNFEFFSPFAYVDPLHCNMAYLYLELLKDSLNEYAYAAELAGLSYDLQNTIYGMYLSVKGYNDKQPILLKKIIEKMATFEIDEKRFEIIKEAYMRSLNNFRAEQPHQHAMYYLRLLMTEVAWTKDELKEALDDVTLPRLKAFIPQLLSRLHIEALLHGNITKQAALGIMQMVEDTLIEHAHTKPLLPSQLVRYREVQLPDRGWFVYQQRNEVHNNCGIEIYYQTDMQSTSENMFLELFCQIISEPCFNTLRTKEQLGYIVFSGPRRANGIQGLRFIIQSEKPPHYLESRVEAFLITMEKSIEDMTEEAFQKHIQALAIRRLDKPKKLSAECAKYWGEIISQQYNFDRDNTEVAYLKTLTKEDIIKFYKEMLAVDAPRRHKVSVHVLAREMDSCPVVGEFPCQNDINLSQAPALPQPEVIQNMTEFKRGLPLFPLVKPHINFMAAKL
RTF Ca sens inh: cardiac RTF calcium desensitization; P19429+P45379; IANBD-labeled cardiac RTF, Ca2+ fluorescence; inhibition, % at 7.15 µM; 340,000 tested, 0.12% active; AID 493244;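 active = inhibition above the mean inhibition of all tested compounds plus 3 SD, cut at about 17% in these data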;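 also: assay run at fixed EC70 calcium of 1.6 mM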
cardiac RTF act: increases calcium sensitivity of human cardiac regulated thin filaments. 340,000 tested, 0.24% active. P19429+P45379. IANBD-labeled TnC RTF fluorescence at EC20 calcium; 0% EC20 calcium, 100% full calcium. activation, % at 7.2 µM. AID 493008;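 active = activation above the mean over all tested compounds plus 3 SD, cut at about 30% in these data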;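 also: rise in fluorescence read as greater calcium sensitivity of cardiac thin filaments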
IDE cell activ: activators of human insulin-degrading enzyme in cells | HEK cells, FAbeta-B cleavage, fluorescence polarization; 0% vehicle, 100% cell-free pure enzyme wells | activation, % at 5.96 µM | 340,000 tested, 0.073% active | AID 493087;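 active = activation above the mean of all tested compounds plus 3 SD, set per screening campaign, cut at about 17% in these data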
TPT1 inh confirm: confirmation of Candida albicans TPT1 inhibitors; shares compounds with TPT1 inh; recombinant caTPT1, fluorescence polarization, RNase T1 coupled; inhibition, % at 5 µM; 2,400 tested, 74% active; AID 2149;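 active = inhibition above the primary screen limit, the mean inhibition of all tested compounds plus 3 SD, cut at about 25% in these data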
RNase T1 inh: counter-screen for TPT1 inhibitors: inhibitors of Aspergillus oryzae RNase T1. 2,400 tested, 83% active. inhibition, % at 5 µM. RNase T1 cleavage, fluorescence polarization, 1536-well. shares compounds with TPT1 inh. AID 2153;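 active = inhibition above the solvent-only control well mean plus 3 SD, limit set per screening run, cut at about 23% in these data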;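 also: plate controls were DMSO wells with enzyme for no effect and wells without RNase T1 for full effect; inhibitors block cleavage so intact labeled substrate keeps polarization high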
IDE cell inh cf: confirmation of human insulin-degrading enzyme inhibitors in cells. inhibition, % at 5.59 µM. shares compounds with IDE cell inh. 1,200 tested, 51% active. HEK cells, FAbetaB cleavage, fluorescence polarization;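 active = mean inhibition across triplicate wells above the cutoff set by the earlier primary insulin-degrading enzyme screen, cut at about 16% in these data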;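 also: 0% = DMSO wells and 100% = 60 µM reference IDE inhibitor Ii1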
HEK293 tox: counter-screen for IDE inhibitors: cytotoxicity in HEK cells; shares compounds with IDE cell inh; HEK293 cytotoxicity, ATP luminescence; inhibition, % at 5.59 µM; 1,200 tested, 28% active; AID 449730; in the data active = inhibition above about 22%;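 also: 0% = vehicle wells and 100% = reference cytotoxic drug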
RTF Ca inh conf: confirmation of inhibitors of cardiac thin filament calcium sensitivity | shares compounds with RTF Ca sens inh | reconstituted cardiac thin filaments, calcium sensitivity fluorescence | inhibition, % at 7.15 µM | AID 504635 | 360 tested, 8% active; in the data active = inhibition above about 18%
Active calls of the source: *; i = inactive; . = not tested or not shown; + = active, no number.

SMILES | TPT1 inh | CRFR2-BP ag | IDE cell inh | RTF Ca sens inh | cardiac RTF act | IDE cell activ | TPT1 inh confirm | RNase T1 inh | IDE cell inh cf | HEK293 tox | others
CNC(=O)C1(c2ccccc2)CCCCC1 | . | -1.9 | . | . | . | . | . | . | . | .
O=C(O)C1Nc2c(Cl)cc(Cl)cc2C2C=CCC12 (stereo not given) | 33.2* | 2.9 | -1.7 | 55.5* | -39.5 | 8.6 | 11.2 | 16.5 | . | . | RTF Ca inh conf=7.4
CCCc1cc(=O)[nH]c(SCC(=O)N2c3ccccc3NC(=O)C2(C)C)n1 | . | 0.3 | 6.7 | 0.1 | -0.2 | -1.8 | . | . | . | .
CCC1=NN2C(=N)/C(=C\c3ccc(SCc4ccco4)o3)C(=O)N=C2S1 | 48.1* | 29.1 | 21.9* | -27.4 | 11.0 | -20.0 | 28.9* | 43.2* | 9.8 | 3.1
Cc1ccc(OCC(=O)O)c(-n2nc3ccccc3n2)c1 | -5.3 | -2.9 | -3.6 | 4.0 | -0.6 | 1.9 | . | . | . | .
CC(C)(C)CC(C)(C)NC(=S)Nc1ccc2nc(-c3ccccn3)c(-c3ccccn3)nc2c1 | 14.7 | 28.5 | 8.2 | -16.9 | 10.3 | -0.6 | . | . | . | .
CCOC(=O)CC1C(=O)NCCN1C(=O)c1ccc(C)cc1 (stereo not given) | 0.5 | 0.2 | -3.2 | 2.8 | 3.5 | -0.2 | . | . | . | .
OC(CN1CCCCC1)c1ccc2c3c(cccc13)CC2 (stereo not given) | . | 5.0 | . | 0.4 | -0.9 | 2.0 | . | . | . | .
O=C(O)C1Nc2ccc(Br)cc2C2C=CCC12 (stereo not given) | 28.7* | 0.6 | -4.6 | 59.5* | -38.5 | 5.4 | 11.4 | 21.5 | . | . | RTF Ca inh conf=5.9
Cn1nccc1C(=O)N/N=C/c1c(O)ccc2ccccc12 | 36.8* | 3.7 | 16.2* | -13.3 | -0.8 | -17.2 | 43.6* | 49.4* | 22.4* | 110.9*
CC1=CC2=NC(=O)/C(=C/c3coc4ccc(Cl)cc4c3=O)C(=N)N2O1 | 78.3* | 105.7* | 61.8* | -71.9 | 58.3* | -87.2 | 72.7* | 77.3* | 97.0* | 4.9
O=C(N/N=C/c1c(O)n(-c2ccc(Cl)cn2)c(=O)c2ccccc12)c1ccncc1 | 130.2* | 55.1* | 21.6* | -17.5 | 19.7 | -26.8 | 153.8* | 142.8* | 37.8* | 3.2
CN1Cc2sc(NC(=S)NC(=O)c3ccccc3)c(C#N)c2CC1(C)C | 97.4* | 93.1* | 58.0* | . | . | . | 85.0* | 90.2* | 4.0 | 15.2
N#Cc1ccc(-c2nc3cc(Cl)ccc3c(=O)n2O)cc1 | 3.6 | -6.9 | -1.0 | -3.1 | -2.0 | 4.3 | . | . | . | .
O=C(N/N=C/c1c(O)ccc2ccccc12)c1ccc(Br)o1 | 38.6* | 101.2* | 99.1* | -0.9 | -0.7 | -90.6 | 50.6* | 55.7* | 141.5* | 101.8*
COc1ccc(CN2CCC(n3nccc3NC(=O)C3CC3)CC2)cc1O | -1.5 | 0.8 | -4.0 | -9.1 | 5.2 | 3.7 | . | . | . | .
Cc1cc(C)c(S(=O)(=O)N2CCCCC2CCNC(=O)C(=O)NCc2ccco2)c(C)c1 (stereo not given) | -2.9 | -0.1 | 5.5 | -15.3 | -4.2 | 0.9 | . | . | . | .
CC(=O)c1sc(N/N=C\c2ccc(Br)cc2)nc1C | 71.1* | 11.3 | 36.8* | -10.5 | 3.8 | -54.3 | 82.0* | 88.1* | 75.8* | 8.7
O=C(Nc1cccc(C(F)(F)F)c1)c1ccc(Cn2cc(Br)cn2)o1 | -1.5 | 0.9 | 12.7 | -3.6 | 2.0 | -6.5 | . | . | . | .
CN(CCCNC(=O)c1ccc(CS(=O)c2ccc(Br)cc2)o1)Cc1ccccc1 (stereo not given) | -0.3 | 0.6 | -2.4 | 0.7 | -4.5 | -0.4 | . | . | . | .
O=C(/C=C/c1c[nH]c2ccccc12)c1ccccc1 | 10.5 | 6.0 | 5.6 | 5.4 | 2.2 | -6.9 | . | . | . | .
COc1ccc(/C=C2\C(=O)NC(=S)N2C(=O)c2ccc(F)cc2)cc1 | 148.3* | 36.1 | 37.4* | -8.1 | 7.8 | -6.0 | 155.7* | 145.2* | 58.6* | 12.5
CC(=Nc1cccc(O)c1)c1sc2ccccc2c1O | 66.1* | 6.9 | 27.2* | -4.8 | 0.2 | -20.0 | 94.4* | 104.8* | 64.8* | 9.6
Cc1ccc(C2=Nc3ccccc3N(C(=O)c3ccccc3)C(C)C2)cc1 (stereo not given) | -2.8 | 3.5 | 2.5 | 1.8 | -2.9 | -0.4 | . | . | . | .
O=C1N(c2ccccc2)CCN1c1ccccc1 | -3.8 | 0.4 | 3.9 | -1.1 | 2.9 | 5.3 | . | . | . | .
SMILES | TPT1 inh | CRFR2-BP ag | IDE cell inh | RTF Ca sens inh | cardiac RTF act | IDE cell activ | TPT1 inh confirm | RNase T1 inh | IDE cell inh cf | HEK293 tox | others
Cc1c(C(=O)Nc2ccc3c(c2)OCO3)sc2nc(-c3ccccc3)cn12 | -0.3 | -1.3 | 10.6 | -9.9 | 3.3 | -5.8 | . | . | . | .
O=c1/c(=C\c2ccc(O)cc2)sc2n1C(c1ccccc1)C(c1ccccc1)=NN=2 (stereo not given) | 62.2* | 20.0 | 19.3* | -10.9 | 11.8 | -49.0 | 64.5* | 75.6* | 141.3* | 12.5
C=CCN1C=CC(=C/C=C(/C#N)C(=O)OCC)C=C1 | 175.8* | 70.7* | 43.5* | -130.0 | 123.0* | -43.4 | 186.8* | 173.3* | 63.1* | 11.3
CCOC(=O)/C(=C/C=C1\Sc2cc(OCC)c(OCC)cc2N1CC)C(C)=O | + | 279.5* | 163.1* | i | 533.8* | -128.5 | 148.7* | 141.9* | 92.0* | 24.7*
N=C1/C(=C\c2coc3ccccc3c2=O)C(=O)N=C2SC=CN12 | 40.1* | 180.6* | 48.1* | -125.2 | 80.7* | -70.2 | 33.5* | 46.7* | 80.2* | 8.7
COc1cc(/C=C(\C#N)c2nc3ccccc3[nH]2)cc(OC)c1O | 137.3* | 164.0* | 92.0* | -46.5 | 32.3* | -93.8 | 133.4* | 124.4* | 25.9* | 7.7
CSC1=NSC2=NC(=O)/C(=C/c3coc4ccccc4c3=O)C(=N)N12 | 51.6* | 313.1* | 71.5* | -253.0 | 287.5* | -67.9 | 59.8* | 62.1* | 45.0* | 6.3
CCOC(=O)/C(=C\C=C1/Sc2cc(OCC)c(OCC)cc2N1CC)C(C)=O | 147.3* | 322.0* | 127.8* | i | 515.6* | -148.6 | 122.8* | 123.0* | 40.8* | 34.6*
